p53null 32C kill: selectivity test: cytotoxicity in p53 null cells, permissive temperature. hit rate 0.62% among 55,000. Potency, µM (highest dose often 46.1 µM), actives largely listed as cytotoxic. H1299-neo p53 null cells, ATP luminescence, 24 h, 32C; note: nearly all actives have a fitted effect of over 55% in size
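Cells lacking p53 (H1299-neo) are plated at 600 per well and allowed to settle overnight at 37C. Test compounds (up to 46 uM) are added and held 24 hours at 32C, then ATP is quantified by luminescence.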
S16 viability: S16 Schwann cell cytotoxicity | S16 Pmp22-F2sN Schwann cells viability, CellTiter-Glo, 24 h | Potency, µM (titrated, usually from 57.5 µM), usual class: cytotoxic | hit rate 0.48% among 43,000; note: nearly all actives have a fitted effect of over 65% in size
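S16 Schwann cells carrying the Pmp22-F2sN reporter, seeded in 1536-well format, were exposed to library compounds for 24 h at 37C. Viability was read as CellTiter-Glo luminescence after 15 min at room temperature.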
pS6 MEF inh: inhibitors of mTORC1 signaling in Tsc2-/- p53-/- MEF cells; Tsc2-/- p53-/- MEF, phospho-rpS6 immunofluorescence/PI, 24 h; Potency, µM (doses to about 38.3 µM), actives largely listed as inhibitors; hit rate 0.78% among 44,000; AID 493208; note: nearly all actives have a fitted effect of over 50% in size
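Tsc2-/-, p53-/- mouse embryonic fibroblasts (empty-vector line) exposed to compound 24 hrs at 37 C, fixed, immunostained for phospho-rpS6 and counterstained with propidium iodide. Acumen laser scanning gives % positive cells from Alexa 488/PI ratio, thresholded using 7.5 nM rapamycin; PI count gives viability.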
p53null 39C tox: p53 null cell cytotoxicity, nonpermissive temperature; H1299 p53-null (neo) cells, 39C, ATPlite viability, 24 h; Potency, µM (highest dose often 46.1 µM), hits mostly cytotoxic; hit rate 0.97% among 55,000; AID 904; note: nearly all actives have a fitted effect of over 50% in size
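ATP-luminescence viability readout (ATPlite, 20 min RT) after 24 hr compound treatment at 39C of H1299-neo or H1299-p53A138V cells; titration up to 46 uM; normalized to DMSO and 100 uM tamoxifen; Hill-fit AC50.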
SKOV3 invasion: blocks SKOV3ip1 adhesion and invasion in omental model | SKOV3ip1-GFP adhesion/invasion on 3D omental model, fluorescence | Potency, µM (series often up to 45.8 µM), usual class: inhibitors | hit rate 0.1% among 46,000; note: nearly all actives have a fitted effect of over 65% in size
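A 3D layer of primary human omental fibroblasts, mesothelial cells, fibronectin and collagen I, grown 48 hr, received SKOV3ip1-GFP cells in serum-free medium plus compounds at 0.36-46 umol/L. After 2 hr RT and 16 hr 37 C, fixed adherent GFP cells were counted; normalized to DMSO and tomatine.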
PMP22 txn prim: modulates PMP22 transcription in S16 Schwann cells; AID 1508649; hit rate 2% among 43,000; S16 Pmp22-F2sN Schwann cells, FLuc/NLuc coincidence luminescence, 24 h; Potency, µM (titrated, usually from 57.5 µM), most hits filed as inhibitors; active = clear falling dose curves in both reporters; inconclusive = both reporters move, but less clearly or upward; inactive = either reporter flat; the % is the NLuc reporter signal
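Reporter cells (S16 Pmp22-F2sN, 500–1,000 per well) exposed to compounds for 24 h, 37C, 5% CO2; lysis with FLuc read after 10 min, then Stop&Glo and NLuc read after 10 min.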
NLuc sat counter: NanoLuc enzyme inhibition artifact for PMP22 screen; shares compounds with PMP22 txn prim; Secreted NLuc enzyme (filtered S16 cell medium), Nano-Glo luminescence; Potency, µM (top dose mostly 57.5 µM), actives largely listed as inhibitors; hit rate 4% among 690; AID 1508638
NLuc Km counter: counter-screen for PMP22 expression modulators: NanoLuc inhibition at Km | Potency, µM (highest dose often 57.5 µM), actives largely listed as inhibitors | secreted NLuc enzyme, coelenterazine luminescence, Km conditions | hit rate 5% among 690 | shares compounds with PMP22 txn prim | AID 1508639
FLuc ctr PMP22: inhibits firefly luciferase, PMP22 counter-screen; AID 1508640; shares compounds with PMP22 txn prim; 690 tested, under 10 active; Potency, µM (top dose mostly 57.5 µM), usual class: inhibitors; purified P. pyralis FLuc, luminescence, 10 min
Target sequence (P08659 whole entry, looked up): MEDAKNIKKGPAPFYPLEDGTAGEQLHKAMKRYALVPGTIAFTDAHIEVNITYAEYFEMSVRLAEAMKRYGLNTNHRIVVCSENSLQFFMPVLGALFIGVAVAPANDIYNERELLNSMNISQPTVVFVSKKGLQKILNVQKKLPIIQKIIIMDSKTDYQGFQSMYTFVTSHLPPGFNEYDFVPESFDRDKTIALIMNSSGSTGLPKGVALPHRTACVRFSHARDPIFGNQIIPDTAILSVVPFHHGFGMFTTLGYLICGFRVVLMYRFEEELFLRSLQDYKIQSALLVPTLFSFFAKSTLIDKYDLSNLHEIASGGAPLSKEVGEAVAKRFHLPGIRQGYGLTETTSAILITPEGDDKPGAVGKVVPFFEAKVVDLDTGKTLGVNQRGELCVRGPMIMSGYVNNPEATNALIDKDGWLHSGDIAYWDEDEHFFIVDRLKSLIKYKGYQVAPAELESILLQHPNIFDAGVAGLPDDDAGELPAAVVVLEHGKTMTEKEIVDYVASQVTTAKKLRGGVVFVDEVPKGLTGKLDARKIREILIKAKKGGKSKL
S16 F2sN tox cnf: confirmation of cytotoxicity in S16 Pmp22-F2sN Schwann cells (luciferase reporters placed in the Pmp22 gene) | shares compounds with PMP22 txn prim | S16 Schwann cells viability, CellTiter-Glo ATP luminescence, 24 h | Potency, µM (titrated, usually from 57.5 µM), usual class: cytotoxic | hit rate 7% among 690 | AID 1508641
PMP22 txn cnf: PMP22 transcription modulation, confirmatory. shares compounds with PMP22 txn prim. S16 Schwann cells Pmp22-F2sN, dual luciferase, 24 h. Potency, µM (doses to about 57.5 µM), usual class: inhibitors. hit rate 22% among 690. AID 1508646; active = clear falling dose curves in both reporters; inconclusive = both reporters move, but less clearly or upward; inactive = either reporter flat; the % is the FLuc reporter signal
A number is an active result; n = inactive; u = inconclusive; x = no result shown. Compounds with a hit are over-represented: about 3.1% of the library has one in this group of screens. Unless noted, calls come from the whole dose curve; as a rule, active = well fitted curve in the direction sought with a large enough effect; inconclusive = small, poorly fitted or top-dose-only effect, or another doubt; inactive = no such curve, though single readings can be large; an effect the other way counts as inactive or inconclusive.

SMILES | p53null 32C kill | S16 viability | pS6 MEF inh | p53null 39C tox | SKOV3 invasion | PMP22 txn prim | NLuc sat counter | NLuc Km counter | FLuc ctr PMP22 | S16 F2sN tox cnf | PMP22 txn cnf
COc1ccc(OC)c(NC(=O)c2c(NCc3sccc3C)sc3c2CCCCC3)c1 | n | n | n | n | n | 11.3µM | u | 13.7µM | n | u | n
CC[C@H](CC#N)OC(=O)N[C@@H](C)c1cccc(NC(=O)Nc2ccc(-c3cnco3)c(OC)c2)c1 | x | x | x | x | n | x | x | x | x | x | x
COc1ccc(-c2cc(C(F)(F)F)nc(NCCc3ccccc3)n2)cc1OC | n | n | n | n | n | 12.9µM | n | n | n | n | n
CCN1C(=O)c2ccccc2S(=O)c2ccc(C(=O)N3CCN(c4cccc(Cl)c4)CC3)cc21 (stereo unspecified) | n | n | n | n | n | 18µM | 3.9µM | 3.4µM | n | n | u
CCn1c(=O)cc(OCC(=O)N2CCN(c3ccccc3OC)CC2)c2ccccc21 | n | n | n | n | n | 17µM | n | n | n | n | n
C[C@]1(c2nc3c(C(N)=O)cccc3[nH]2)CCCN1 | x | x | x | x | n | x | x | x | x | x | x
CCc1ccc2ncc(C(=O)c3ccc(C)c(C)c3)c(N3CCC(C(N)=O)CC3)c2c1 | n | n | n | u | n | 13µM | 5.4µM | 7.7µM | n | n | u
CCOc1ccc(C2CC(=O)c3c([nH]c(C(=O)OC4CCC(C)CC4)c3C)C2)cc1 (stereo unspecified) | n | n | n | n | n | n | x | x | x | x | x
COc1ccc(-c2noc(CSc3nnc(C)n3-c3ccc(F)cc3)n2)cc1 | n | n | n | n | n | u | u | u | u | n | n
COc1ccc(Nc2c3c(nc4ccc(NC(=O)c5ccc(F)cc5)cc24)CCCC3)cc1OC | u | u | n | n | u | u | x | x | x | x | x
O=C(CSc1nc2c([nH]c3ccccc32)c(=O)n1-c1ccc(Cl)cc1)NC1CCCCC1 | n | u | n | n | n | 12.6µM | n | n | n | u | 17.2µM
CC(=O)Nc1ccc2nc(-c3cc(C)ccc3C)[nH]c2c1 | n | u | n | n | n | n | x | x | x | x | x
O=C(c1ccc(C(=O)N2CCC(N3CCCC3)CC2)c(Nc2ccccc2)c1)N1CCC(N2CCCC2)CC1 | x | x | x | x | n | x | x | x | x | x | x
CCOC(=O)COc1ccc(C)cc1C(=O)c1ccn2nc(-c3ccc(F)cc3)cc2n1 | x | n | n | x | n | 18µM | n | u | n | n | u
CC(C)C[C@H](NC(=O)CNC(=O)c1cc(Cl)ccc1Cl)B(O)O | x | x | x | x | n | x | x | x | x | x | x
CO[C@H]1C=CO[C@@]2(C)Oc3c(C)c(O)c4c(O)c(c(C=NN5CCN(C)CC5)c(O)c4c3C2=O)NC(=O)C(C)=CC=C[C@H](C)[C@H](O)[C@@H](C)[C@@H](O)[C@@H](C)[C@H](OC(C)=O)[C@H]1C | x | x | x | x | n | x | x | x | x | x | x
CN(C)CCN(Cc1ccco1)C(=O)c1cc2c(s1)-c1ccccc1OC2 | n | u | 5.2µM | u | u | 17µM | n | n | n | u | u
Cc1csc(-c2nnc(Nc3ccc(Oc4ncccc4-c4ccnc(N)n4)cc3)c3ccccc23)c1 | x | x | x | x | n | x | x | x | x | x | x
CC(=O)NCCC(=O)N[C@@H](CCC(N)=O)C(=O)N[C@@H](CO)C(=O)N[C@@H](CCC(N)=O)C(=O)N[C@@H](CCC(N)=O)C(=O)N[C@H](C(=O)N[C@@H](Cc1ccccc1)C(=O)N[C@]1(C)CCCCCCC=CCCC[C@@](C)(C(=O)N[C@@H](CCC(N)=O)C(=O)N[C@@H](CC(N)=O)C(N)=O)NC(=O)[C@H](CC(C)C)NC(=O)[C@H](CC(C)C)NC(=O)[C@@H](CCCNC(=N)N)NC(=O)[C@H](Cc2c[nH]c3ccccc23)NC(=O)[C@H](CC(C)C)NC(=O)[C@H](CC(N)=O)NC1=O)[C@H](C)O | x | x | x | x | n | x | x | x | x | x | x
CCC[C@H](Nc1nc(-c2ccc(NC(=O)NCC)c(OC)c2)ncc1C)c1cccnc1 | x | x | x | x | n | x | x | x | x | x | x
COc1ccc(OCC(=O)NCc2ccc3c(c2)CCN3C(=O)c2cccc(C)c2)cc1 | n | n | u | n | u | 20µM | u | n | n | n | u
O=S(=O)(Nc1cccc(-c2ccc(N3CCCCCC3)nn2)c1)c1ccccc1 | n | x | n | u | n | x | x | x | x | x | x
CCOc1cc(-c2nnc(SCC(=O)NCc3ccccc3)nc2-c2ccc(OC)c(OCC)c2)ccc1OC | n | n | n | n | n | 8.91µM | u | u | n | n | u
Cc1cccc(C)c1Nc1sc(C(=O)c2ccccc2)c(N)c1S(=O)(=O)c1ccccc1 | n | n | n | n | u | 6.7µM | n | n | n | n | u
CCOC(=O)c1c(-c2ccccc2)oc2ccc(N(C(C)=O)S(=O)(=O)c3ccccc3)cc12 | n | x | n | n | n | x | x | x | x | x | x
SMILES | p53null 32C kill | S16 viability | pS6 MEF inh | p53null 39C tox | SKOV3 invasion | PMP22 txn prim | NLuc sat counter | NLuc Km counter | FLuc ctr PMP22 | S16 F2sN tox cnf | PMP22 txn cnf
COc1ccccc1NC(=O)CSc1nc2nccnc2c(=O)n1CCc1c[nH]c2ccccc12 | n | n | n | n | n | 13.4µM | u | u | n | n | u
Cc1ccc(C(=O)Nc2ccc3nc(SCC(=O)N4CCc5ccccc54)sc3c2)cc1 | n | n | n | n | n | n | x | x | x | x | x
O=C(NCc1ccccc1Cl)C1CCN(S(=O)(=O)c2ccc3c(c2)CCCN3C(=O)C2CCC2)CC1 | n | u | n | n | n | 8.53µM | n | n | n | n | n
COCCNC(=O)c1ccc(-n2c(-c3ccccc3)cc3c2CCC(C)C3)cc1 (stereo unspecified) | n | u | n | n | n | 10µM | n | u | n | n | n
COc1ccc(C(C(=O)NCc2ccccc2)N(C(=O)Cn2nnc3ccccc32)c2ccc(F)cc2)cc1 (stereo unspecified) | n | n | n | n | n | 11µM | n | n | n | n | n
CCN(Cc1ccccc1)C(=O)c1nn(-c2ccc(OC)cc2)c(=O)c2c1c1ccccc1n2C | n | u | n | n | n | 19µM | n | n | n | n | n

Bioassay records (PubChem)
